Laboratory results reported in the supplement of paper PMC12350171.
Where a name gives a salt, the structure may show the parent alone.

What was measured:
Assay in all cases: growth AUC normalised to DMSO control (median) (fraction of control); higher = less growth inhibition, active = hit call of the paper
Conditions in all cases: 20 µM;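 active = normalised median growth AUC below 0.1 of DMSO control; inactive = AUC 0.1 or higher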
P. vulgatus RND KO = system: P. vulgatus RND KO
Outline: (§1)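 After two overnight anaerobic passages, strains were inoculated at OD578 0.01 into mGAM in 96-well plates containing approved-drug library compounds at 20 μM and 1% DMSO. Growth was followed by reading OD578 hourly for 24 h within an anaerobic incubator. Area under the curve, taken by the trapezoidal rule up to the start of stationary phase, was normalised to same-plate vehicle wells, and the median of three biological replicates is listed.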

P. vulgatus WT = system: P. vulgatus WT
Outline: as §1

[1] = system: S. enterica typhimurium WT
Outline: as §1

[2] = system: S. enterica typhimurium tolC KO
Outline: as §1
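Also: active when median AUC fell below 0.1.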

| Structure (SMILES) | growth AUC normalised to DMSO control (P. vulgatus RND KO) | growth AUC normalised to DMSO control (P. vulgatus WT) | growth AUC normalised to DMSO control [1] | growth AUC normalised to DMSO control [2] |
| --- | --- | --- | --- | --- |
| COc1ccc(C2C(=O)c3ccccc3C2=O)cc1 [Anisindione] | 1 (inactive) | 1 (inactive) | 0.973 (inactive) | 0.749 (inactive) |
| CCCNC(C)(C)C(=O)Nc1ccccc1C [Quatacaine] | 1.01 (inactive) | 1.03 (inactive) | 1 (inactive) | 0.975 (inactive) |
| NC(=O)Cc1cccc(C(=O)c2ccccc2)c1N [Nepafenac] | 1.03 (inactive) | 1.01 (inactive) | 0.996 (inactive) | 1.02 (inactive) |
| COc1cccc(CCc2ccccc2OCC(CN(C)C)OC(=O)CCC(=O)O)c1 (stereo not given) [Sarpogrelate hydrochloride] | 1.03 (inactive) | 1.05 (inactive) | 1 (inactive) | 0.988 (inactive) |
| O=C1OC(c2ccc(O)cc2)(c2ccc(O)cc2)c2ccccc21 [Phenolphthalein] | 0.979 (inactive) | 0.994 (inactive) | 1.02 (inactive) | 0.524 (inactive) |
| CN(C)CCc1c[nH]c2ccc(Cn3cncn3)cc12 [Rizatriptan benzoate] | 1.02 (inactive) | 1.03 (inactive) | 1 (inactive) | 0.994 (inactive) |
| Cc1ccsc1C(=CCCN1CCC[C@@H](C(=O)O)C1)c1sccc1C [Tiagabine hydrochloride] | 0.999 (inactive) | 0.984 (inactive) | 1 (inactive) | 1 (inactive) |
| CCOc1ccc(NC(=O)CC(C)O)cc1 (stereo not given) [Bucetin] | 0.981 (inactive) | 0.981 (inactive) | 1 (inactive) | 0.992 (inactive) |
| O=C1c2c(O)ccc(O)c2C(=O)c2c(NCCNCCO)ccc(NCCNCCO)c21 [Mitoxantrone dihydrochloride] | 1.11 (inactive) | 1.04 (inactive) | 1 (inactive) | 0.999 (inactive) |
| CCCN1CCCC[C@H]1C(=O)Nc1c(C)cccc1C [Ropivacaine hydrochloride] | 1.02 (inactive) | 1.03 (inactive) | 0.997 (inactive) | 1 (inactive) |
| CCOC(=O)CC(=O)N1CCSC1COc1ccccc1OC (stereo not given) [Moguisteine] | 0.965 (inactive) | 0.965 (inactive) | 1.01 (inactive) | 0.986 (inactive) |
| CC(C)=CCC1C(=O)N(c2ccccc2)N(c2ccccc2)C1=O [Feprazone] | 1.04 (inactive) | 1.09 (inactive) | 1 (inactive) | 0.983 (inactive) |
| CCCCCNC(=N)N/N=C/c1c[nH]c2ccc(OC)cc12 [Tegaserod maleate] | 0.999 (inactive) | 0.991 (inactive) | 0.994 (inactive) | 0.941 (inactive) |
| COc1cc(NS(=O)(=O)c2ccc(N)cc2)ncn1 [Sulfamonomethoxine] | 1.02 (inactive) | 0.976 (inactive) | 0.955 (inactive) | 0.974 (inactive) |
| CC(C)(C)c1ccc(C(=O)CCCN2CCC(OC(c3ccccc3)c3ccccc3)CC2)cc1 [Ebastine] | 0.999 (inactive) | 1.01 (inactive) | 1.01 (inactive) | 0.97 (inactive) |
| CCC(=O)c1c(O)cc(O)cc1O [Flopropione] | 0.985 (inactive) | 0.986 (inactive) | 0.999 (inactive) | 0.994 (inactive) |
| N[C@@H](CCC(=O)N[C@@H](CS)C(=O)NCC(=O)O)C(=O)O [Glutathione] | 0.996 (inactive) | 1 (inactive) | 1 (inactive) | 0.956 (inactive) |
| COc1cc2c(cc1OC)CC(=O)N(CCCN(C)C[C@H]1Cc3cc(OC)c(OC)cc31)CC2 [Ivabradine hydrochloride] | 1 (inactive) | 0.997 (inactive) | 1.01 (inactive) | 0.965 (inactive) |
| CCOC(=O)[C@H](CCc1ccccc1)N[C@@H](C)C(=O)N(CC(=O)O)C1Cc2ccccc2C1 [Delapril Hydrochloride] | 1 (inactive) | 0.999 (inactive) | 1 (inactive) | 0.987 (inactive) |
| CC(C)Cc1ccc(C(C)C(=O)OCc2ccccn2)cc1 (stereo not given) [Ibuprofen Piconol] | 1 (inactive) | 1.05 (inactive) | 0.999 (inactive) | 0.875 (inactive) |
| Nc1cccc2c1C(=O)N(C1CCC(=O)NC1=O)C2=O (stereo not given) [Pomalidomide] | 1.06 (inactive) | 1.09 (inactive) | 1.02 (inactive) | 0.983 (inactive) |
| C[C@H](N[C@@H](CCc1ccccc1)C(=O)O)C(=O)N1CCC[C@H]1C(=O)O [Enalaprilat dihydrate] | 0.99 (inactive) | 0.986 (inactive) | 0.992 (inactive) | 0.995 (inactive) |
| CCCC(=O)N1CCCN(c2nc(N)c3cc(OC)c(OC)cc3n2)CC1 [Bunazosin hydrochloride] | 1.01 (inactive) | 1.01 (inactive) | 1 (inactive) | 0.994 (inactive) |

| Structure (SMILES) | growth AUC normalised to DMSO control (P. vulgatus RND KO) | growth AUC normalised to DMSO control (P. vulgatus WT) | growth AUC normalised to DMSO control [1] | growth AUC normalised to DMSO control [2] |
| --- | --- | --- | --- | --- |
| Cc1ccc2c([nH]c(=O)c3c(=O)cc(C(=O)OCCC(C)C)oc32)c1C [Repirinast] | 0.94 (inactive) | 0.943 (inactive) | 1.01 (inactive) | 0.924 (inactive) |
| CO/N=C(\C(=O)N[C@@H]1C(=O)N2C(C(=O)OCOC(=O)C(C)(C)C)=C(/C=C\c3scnc3C)CS[C@H]12)c1csc(N)n1 [Cefditoren Pivoxil] | – | – | 0.905 (inactive) | 0.387 (inactive) |
| CSc1nc2cc(Cl)c(Oc3cccc(Cl)c3Cl)cc2[nH]1 [Triclabendazole] | 0.0625 (active) | 0.129 (inactive) | 0.991 (inactive) | 0.0431 (active) |
| CCC(NC(C)C)C(O)c1ccc(O)c2[nH]c(=O)ccc12 (stereo not given) [Procaterol hydrochloride] | 1.08 (inactive) | 1.09 (inactive) | 1 (inactive) | 0.987 (inactive) |
| Cc1nc(=O)c2cc(CN(C)c3ccc(C(=O)N[C@@H](CCC(=O)O)C(=O)O)s3)ccc2[nH]1 [Raltitrexed] | 1.04 (inactive) | 0.997 (inactive) | 1 (inactive) | 0.991 (inactive) |
| CCN1/C(=C/C=C/C=C/c2sc3ccccc3[n+]2CC)Sc2ccccc21 [Dithiazanine iodide] | – | 1.02 (inactive) | 1 (inactive) | 0.695 (inactive) |
| Cc1nc(C)c(Cl)c(O)c1Cl [Clopidol] | 1.01 (inactive) | 0.991 (inactive) | 1.01 (inactive) | 0.983 (inactive) |
| CCCSS/C(CCO)=C(/C)N(C=O)Cc1cnc(C)nc1N [Prosultiamine] | 1.09 (inactive) | 1.06 (inactive) | 0.997 (inactive) | 1.02 (inactive) |
| Nc1nc(/C(=C/CC(=O)O)C(=O)N[C@@H]2C(=O)N3C(C(=O)O)=CCS[C@H]23)cs1 [Ceftibuten] | – | 0.58 (inactive) | 0.746 (inactive) | – |
| NC(=O)c1cc[n+](CC2=C(C(=O)O)N3C(=O)[C@@H](NC(=O)C(c4ccccc4)S(=O)(=O)[O-])[C@H]3SC2)cc1 (stereo not given in full) [Cefsulodin Sodium Salt Hydrate] | – | – | 0.995 (inactive) | 0.986 (inactive) |
| CCCCCCNC(=O)n1cc(F)c(=O)[nH]c1=O [Carmofur] | 0.0803 (active) | 0.0792 (active) | 0.806 (inactive) | 0.717 (inactive) |
| CCN1CC(CCN2CCOCC2)C(c2ccccc2)(c2ccccc2)C1=O (stereo not given) [Doxapram hydrochloride] | 1.05 (inactive) | 1.03 (inactive) | 1.02 (inactive) | 0.996 (inactive) |
| CO/N=C(\C(=O)N[C@@H]1C(=O)N2C(C(=O)OC(C)OC(C)=O)=C(COC(N)=O)CS[C@H]12)c1ccco1 (stereo not given in full) [Cefuroxime axetil] | – | 0.664 (inactive) | 1.1 (inactive) | – |
| C[C@H](CCc1ccccc1)NC[C@H](O)c1ccc(O)c(C(N)=O)c1 [Dilevalol] | 1.02 (inactive) | 1.05 (inactive) | 0.996 (inactive) | 1.01 (inactive) |
| COc1cccc(OC)c1C(=O)N[C@@H]1C(=O)N2[C@@H]1SC(C)(C)[C@@H]2C(=O)O [Methicillin sodium] | – | 0.708 (inactive) | 0.99 (inactive) | 0.482 (inactive) |
| Cc1c(O)cccc1C(=O)N[C@@H](CSc1ccccc1)[C@H](O)CN1C[C@H]2CCCC[C@H]2C[C@H]1C(=O)NC(C)(C)C [Nelfinavir mesylate] | 0.912 (inactive) | 0.954 (inactive) | 1 (inactive) | 0.962 (inactive) |
| CC(C)[C@H](N)C(=O)OCC(CO)OCn1cnc2c(=O)nc(N)[nH]c21 (stereo not given in full) [Valganciclovir hydrochloride] | 1.04 (inactive) | 1.08 (inactive) | 1 (inactive) | 1 (inactive) |
| CCN[C@@H]1C[C@H](N)[C@@H](O[C@H]2OC(CN)=CC[C@H]2N)[C@H](O)[C@H]1O[C@H]1OC[C@](C)(O)[C@H](NC)[C@H]1O [Netilmicin sulfate] | 1.02 (inactive) | 1.04 (inactive) | 0.996 (inactive) | 0.932 (inactive) |
| CC1(C)S[C@@H]2[C@H](NC(=O)[C@H](N)c3ccccc3)C(=O)N2[C@H]1C(=O)OC1OC(=O)c2ccccc21 (stereo not given in full) [Talampicillin hydrochloride] | 0.00561 (active) | 0.00787 (active) | 0.00491 (active) | 0.00469 (active) |
| CC(C)=CCOc1ccc(/C=C/C(=O)c2ccc(OCC=C(C)C)cc2OCC(=O)O)cc1 [Sofalcone] | 0.914 (inactive) | 0.993 (inactive) | 1 (inactive) | 0.902 (inactive) |
| CCCSc1nc(N[C@@H]2C[C@H]2c2ccc(F)c(F)c2)c2nnn([C@@H]3C[C@H](OCCO)[C@@H](O)[C@H]3O)c2n1 [Ticagrelor] | 0.786 (inactive) | 0.544 (inactive) | 1.03 (inactive) | 0.899 (inactive) |
| COc1cc(C(=O)N2CCOCC2)cc(OC)c1OC [Trimetozine] | 1.01 (inactive) | 1.01 (inactive) | 0.996 (inactive) | 0.991 (inactive) |
